From PubChem BioAssay (NCI)
About 83,000 compounds went through this panel and 20% of them were active in at least one assay; those are over-represented in the sample as a whole.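 Cells were grown in 96-well plates and exposed to the test compound at a single concentration for 48 hours; results are reported as percent growth, with values below 10 considered active.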 A number with no mark means an inactive call. Activity calls are given as the source filed them.

What follows are compounds tested on UO-31 renal (assay: NCI-60 one-dose screen, 48 h (100 = growth as untreated, 0 = no growth, -100 = all killed)). Conditions: 10 µM unless noted.

| SMILES | growth |
| --- | --- |
| Cc1ccc2c(C(C[N+](=O)[O-])c3ccccc3)c(-c3ccccc3)[nH]c2c1 (stereo not drawn) | 35% [9.5 µM] |
| O=C1c2cccc3cccc(c23)C(=O)N1CCCCCN1CCN(CCCCCOc2ccc(-c3nc4ccc(N5CCOCC5)cc4[nH]3)cc2)CC1 | 4.03% (active) |
| COc1ccc(/C=C(\C#N)C(=O)Nc2cccc(Nc3nc(SC)nc(-c4cccc([N+](=O)[O-])c4)c3C#N)c2)cc1OC | 88.3% |
| O=C1Nc2ccc(Br)cc2C12Oc1ccccc1C1CC(c3ccc(F)cc3)=NN12 (stereo not drawn) | 65.6% |
| CSc1nc(-c2cccc(NC(=O)CCl)c2)c(C#N)c(=O)n1C | -53.2% (active) |
| Oc1cccc2ccc(N/N=C/c3cc(CN4CCOCC4)c(O)c4ncccc34)nc12 | -4.14% (active) |
| CC(C)(C)c1cc(C(C)(C)C)cc(S(=O)(=O)Nc2cc3ccccc3cc2C(=O)NCCN)c1 | 53.2% |
| COc1ccc(/C=C/c2nc3ccccc3nc2/C=C/c2ccc(OC)cc2)cc1 | 84.7% |
| COc1cc(/C=C/c2cc(/C=C/c3ccc(O)c(OC)c3)n(-c3c(Cl)cccc3Cl)c(=O)n2)ccc1O | 25.2% |
| Cc1cc(C)nc(SC2=C(Nc3cc(Cl)ccc3O)C(=O)N(Cc3ccccc3)C2=O)n1 | 82.4% [30 µM] |
| CC(C)(C)CC(C)(C)c1ccc(OCCOCC[N+](C)(C)Cc2ccccc2)cc1 | 86.1% |
| O=C(NCCN1CCOCC1)Nc1ccc(-c2cc3c(Nc4ccc(Oc5cccc(C(F)(F)F)c5)c(Cl)c4)ncnc3s2)cc1 | -35.8% (active) |
| NNCCc1ccc(NC(=O)CCCc2ccc(/C=C/C(=O)NO)cc2)cc1 | 49.2% |
| COc1ccc(C2CC(c3ccc(Cl)cc3)=NN2/C=C2\SC(=S)N(NC(=O)Cc3ccccc3Nc3c(Cl)cccc3Cl)C2=O)cc1 (stereo not drawn) | -30.2% (active) |
| CCCSc1ccc2nc(NC(=O)OC)[nH]c2c1 | 45.5% |
| CCCN1CCN(c2ccc3nc(-c4ccc5nc(-c6ccc(OCC)cc6)[nH]c5c4)[nH]c3c2)CC1 | 87.2% |
| CCn1c(O)c(/C=N/NC(=O)C(C)c2ccc(CC(C)C)cc2)sc1=S (stereo not drawn) | 23.6% |
| CN1CCN(CCCOc2cccc3nc(Nc4cc(Cl)cc(Cl)c4)ccc23)CC1 | -15.8% (active) |
| O=C(CCN1C(=O)/C(=C/c2ccc(Cl)cc2)SC1=S)NCCCN1CCOCC1 | 84.9% |

| SMILES | growth |
| --- | --- |
| c1ccc(Cn2cc(-c3nc4ccccc4s3)c3cccnc32)cc1 | 76.7% |
| O=C1c2cccc3cccc(c23)C(=O)N1CCCCN1CCN(CCCCOc2ccc(-c3nc4ccc(N5CCOCC5)cc4[nH]3)cc2)CC1 | 32.8% |
| COc1cc(C2CC(=O)c3ccccc3N2)cc(OC)c1OC (stereo not drawn) | 92.4% |
| O=C1c2cc3c(cc2-c2c1c1ccc(F)cc1c(=O)n2C[C@H](O)[C@H](O)[C@H](O)CO)OCO3 | -55.2% (active) |
| Cc1[nH]c(-c2ccc3cc[nH]c3c2)c2c1C(=O)CCCC2 | 22.2% |
| O=C(O)c1c(=O)cccc2ssc12 | 21.7% |
| O=C1c2cc3c(cc2-c2c1c1ccc(Cl)cc1c(=O)n2CCCN1CCOCC1)OCO3 | 44.5% |
| Cn1cc(-c2nonc2-c2c[nH]c3ccccc23)c2cccnc21 | 55.7% |
| CCCCN(CCCC)CCCn1c(-c2ccccc2)ccc1-c1ccccc1 | 56.9% |
| CC1=CC(=NN=c2cc(C)n([O-])c(C)c2)C=C(C)[N+]1=O | 85.7% |
| CN(C)S(=O)(=O)c1ccc(S(=O)(=O)Nc2cccc(Cl)c2N2CCCCC2)cc1 | 72.7% |
| Cc1cn2c(/C=C3/C(=O)Nc4c3ccc3ccccc43)c(C(F)(F)F)nc2s1 | 34.7% |
| Oc1cccc(-c2nc(N3CCOCC3)c3c4c(sc3n2)CCCC4)c1 | 13.1% |
| COc1ccc(S(=O)(=O)N2CCCCC2)cc1NC(=O)c1[nH]c(C)c2c1CCCCC2=O | 9.67% (active) |
| Cc1cc(C)nc(SC2=C(Nc3cccc(Cl)c3)C(=O)N(Cc3ccccc3)C2=O)n1 | 34% [30 µM] |
| C#Cc1cccc(NC(=O)c2ccccc2NC(=O)CCl)c1 | 86.9% [8.25 µM] |
| C=C(C)[C@@H]1CC[C@]2(C(=O)OC)CC[C@]3(C)[C@H](CC[C@@H]4[C@@]5(C)C/C(=C/c6ccc(OC)cc6)C(=O)C(C)(C)[C@@H]5CC[C@]43C)[C@@H]12 | 79.7% |
| N#Cc1c(-c2ccc(Cl)cc2)nc(N=Nc2c(O)[nH]c3ccc(Cl)cc23)nc1N1CCOCC1 | 67.5% |
| CN1CCN(CCCOc2cccc3nc(Nc4ccc(Cl)c(F)c4)ccc23)CC1 | 22.5% |
